{"source": "PubChem BioAssay (Tox21)", "note": "Inconclusive results are not listed. A call without a number means that no potency is given here. Unmarked numbers belong to inactive results. The source made the active and inactive calls. The call rests on the fitted dose curve; in most records, active means well fitted cell-killing curve with a large enough effect in the repeat runs; inconclusive means weak or mixed curves, or effect the other way; inactive means flat fitted curve, though single readings scatter."}
{"experiment": "cAMP Responsive Elements (CRE) small molecule antagonists, cell-based qHTS assay: qHTS cell viability counter screen (AID 2060913); further: nearly all actives have a fitted effect of over 40% in size", "conditions": "CRE-bla HEK293T viability, CellTiter-Glo luminescence, 5 h; series mostly up to 92.4 µM", "summary_of_the_method": "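HEK293T CRE-bla, 2,000 cells/well, 18 h preincubation; cpd in DMSO + NKH477 0.25 uM final, 3 h 37 C/5% CO2; LiveBLAzer 2 h RT, then CellTiter-Glo 30 min RT, luminescence.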"}
{"compound": "CC(=O)OCC(=O)[C@@]1(OC(C)=O)[C@@H](C)C[C@H]2[C@@H]3C[C@H](F)C4=CC(=O)C=C[C@]4(C)[C@@]3(F)[C@@H](O)C[C@@]21C", "Potency": "inactive"}
{"compound": "CCO[Si](CCCS)(OCC)OCC", "Potency": "inactive"}
{"compound": "CC(=O)O[C@]1(C(C)=O)CC[C@H]2[C@@H]3C=C(Cl)C4=CC(=O)[C@@H]5C[C@@H]5[C@]4(C)[C@H]3CC[C@@]21C", "Potency": "inactive"}
{"compound": "O=C(O)CCCCCC(=O)O", "Potency": "inactive"}
{"compound": "CCC1(CO)COCOC1", "Potency": "inactive"}
{"compound": "c1ccc(CNCCNCc2ccccc2)cc1", "Potency": "inactive"}
{"compound": "c1ccc(C[n+]2cccc3ccccc32)cc1", "Potency": "inactive"}
{"compound": "CC1CNCC(C)O1", "note": "(stereo not given)", "Potency": "inactive"}
{"compound": "CC(C)(C)C(=O)C(Oc1ccc(Cl)cc1)n1ccnc1", "note": "(stereo not given)", "Potency": "inactive"}
{"compound": "SCCc1cnccn1", "Potency": "inactive"}
{"compound": "Cc1nnc(C(=O)NC(C)(C)c2nc(C(=O)NCc3ccc(F)cc3)c(O)c(=O)n2C)o1", "Potency": "inactive"}
{"compound": "CC(C)C(=O)Nc1cccc(C2CN3CCSC3=N2)c1", "note": "(stereo not given)", "Potency": "inactive"}
{"compound": "O=C1c2ccccc2-c2ccccc21", "Potency": "inactive"}
{"compound": "C[Si](NC1CCCCC1)(NC1CCCCC1)NC1CCCCC1", "Potency": "inactive"}
{"compound": "CN(C)c1ccc(Cc2ccc(N(C)C)cc2)cc1", "Potency": "inactive"}
{"compound": "C[Si](C)(C)Cl", "Potency": "inactive"}
{"compound": "Cc1cc(C(C)(C)C)cc(C)c1CC1=NCCN1", "Potency": "inactive"}
{"compound": "OC[C@H]1O[C@@H](Oc2ccc(O)cc2)[C@H](O)[C@@H](O)[C@@H]1O", "Potency": "inactive"}
{"compound": "C=C(C)C(=O)OCCOC(=O)CC(C)=O", "Potency": "inactive"}
{"compound": "Cc1cccc(S(=O)(=O)O)c1C", "Potency": "inactive"}
{"compound": "CC(C)C(=O)O", "Potency": "inactive"}
{"compound": "N#Cc1nc(Cl)c(Cl)c(Cl)c1Cl", "Potency": "inactive"}
{"compound": "CCO[Si](OCC)(OCC)c1ccccc1", "Potency": "inactive"}
{"compound": "O=[N+]([O-])c1ccc(F)c(Cl)c1", "Potency": "inactive"}
{"compound": "CCCCOCCOCCSC#N", "Potency": "inactive"}
{"compound": "CS(=O)(=O)c1ccc([C@@H](C[C@H]2CCC(=O)C2)C(=O)Nc2cnccn2)cc1Cl", "Potency": "inactive"}
{"compound": "CC1=CC=C(C(C)C)CC1", "Potency": "inactive"}
{"compound": "CCCC/C=C\\CCCCCCCCCC=O", "Potency": "inactive"}
{"compound": "CC1=CCC(=O)O1", "Potency": "inactive"}
{"compound": "Nc1nc(N)nc(-c2ccccc2)n1", "Potency": "inactive"}
{"compound": "O=[N+]([O-])c1ccc(NCCO)c(OCCO)c1", "Potency": "inactive"}
{"compound": "CC(C)(c1ccc(Oc2ccc(N)cc2)cc1)c1ccc(Oc2ccc(N)cc2)cc1", "Potency": "inactive"}
{"compound": "CN[C@@H]1[C@@H](O)[C@@H](O[C@@H]2[C@H](O)[C@H](O[C@H]3OC(CN)=CC[C@H]3N)[C@@H](N)C[C@H]2N)OCC1(C)O", "note": "(stereo not given in full)", "Potency": "inactive"}
{"compound": "CCCCN1C=CN(C)C1", "viability change, negative = cytotoxic": "7.21% [at 18.9 µM]"}
{"compound": "CCCCCCCC/C=C\\CCCCCCCC(=O)NCc1ccc(O)c(OC)c1", "Potency": "inactive"}
{"compound": "CO/N=C(/C(=O)N[C@@H]1C(=O)N2C(C(=O)O)=C(Cn3nnc(C)n3)CS[C@H]12)c1csc(N)n1", "Potency": "inactive"}
{"compound": "CCCCCCCCC(=O)O", "Potency": "inactive"}
{"compound": "O=C(c1ccc(F)cc1)C1CCN(CCn2c(=O)[nH]c3ccccc3c2=O)CC1", "Potency": "inactive"}
{"compound": "NCC1CCC(C(=O)Oc2ccc(CCC(=O)O)cc2)CC1", "note": "(stereo not given)", "Potency": "inactive"}
{"compound": "CC(=O)c1c(C)c([N+](=O)[O-])c(C(C)(C)C)c([N+](=O)[O-])c1C", "Potency": "inactive"}
{"experiment": "cAMP Responsive Elements (CRE) small molecule agonists, cell-based qHTS assay: qHTS cell viability counter screen (AID 2060914); further: nearly all actives have a fitted effect of over 50% in size", "conditions": "CRE-bla HEK293T viability, CellTiter-Glo luminescence, 5 h; series mostly up to 92.4 µM", "summary_of_the_method": "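HEK 293T CRE-bla; DMEM + 10% dialyzed FBS, 25 mM HEPES; 18 h pre-incubation; compound 3 h, 37 °C/5% CO2; CellTiter-Glo added after reporter read; luminescence after 30 min RT.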"}
{"compound": "CC(=O)OCC(=O)[C@@]1(OC(C)=O)[C@@H](C)C[C@H]2[C@@H]3C[C@H](F)C4=CC(=O)C=C[C@]4(C)[C@@]3(F)[C@@H](O)C[C@@]21C", "Potency": "inactive"}
{"compound": "CCO[Si](CCCS)(OCC)OCC", "Potency": "inactive"}
{"compound": "CC(=O)O[C@]1(C(C)=O)CC[C@H]2[C@@H]3C=C(Cl)C4=CC(=O)[C@@H]5C[C@@H]5[C@]4(C)[C@H]3CC[C@@]21C", "Potency": "inactive"}
{"compound": "O=C(O)CCCCCC(=O)O", "Potency": "inactive"}
{"compound": "CCC1(CO)COCOC1", "Potency": "inactive"}
{"compound": "c1ccc(CNCCNCc2ccccc2)cc1", "Potency": "inactive"}
{"compound": "c1ccc(C[n+]2cccc3ccccc32)cc1", "Potency": "inactive"}
{"compound": "CC1CNCC(C)O1", "note": "(stereo not given)", "Potency": "inactive"}
{"compound": "CC(C)(C)C(=O)C(Oc1ccc(Cl)cc1)n1ccnc1", "note": "(stereo not given)", "Potency": "inactive"}
{"compound": "SCCc1cnccn1", "Potency": "inactive"}
{"compound": "Cc1nnc(C(=O)NC(C)(C)c2nc(C(=O)NCc3ccc(F)cc3)c(O)c(=O)n2C)o1", "Potency": "inactive"}
{"compound": "CC(C)C(=O)Nc1cccc(C2CN3CCSC3=N2)c1", "note": "(stereo not given)", "Potency": "inactive"}
{"compound": "O=C1c2ccccc2-c2ccccc21", "Potency": "inactive"}
{"compound": "C[Si](NC1CCCCC1)(NC1CCCCC1)NC1CCCCC1", "Potency": "inactive"}
{"compound": "CN(C)c1ccc(Cc2ccc(N(C)C)cc2)cc1", "Potency": "inactive"}
{"compound": "C[Si](C)(C)Cl", "Potency": "inactive"}
{"compound": "Cc1cc(C(C)(C)C)cc(C)c1CC1=NCCN1", "Potency": "inactive"}
{"compound": "OC[C@H]1O[C@@H](Oc2ccc(O)cc2)[C@H](O)[C@@H](O)[C@@H]1O", "Potency": "inactive"}
{"compound": "C=C(C)C(=O)OCCOC(=O)CC(C)=O", "Potency": "inactive"}
{"compound": "Cc1cccc(S(=O)(=O)O)c1C", "Potency": "inactive"}
{"compound": "CC(C)C(=O)O", "Potency": "inactive"}
{"compound": "N#Cc1nc(Cl)c(Cl)c(Cl)c1Cl", "Potency": "inactive"}
{"compound": "CCO[Si](OCC)(OCC)c1ccccc1", "Potency": "inactive"}
{"compound": "O=[N+]([O-])c1ccc(F)c(Cl)c1", "Potency": "inactive"}
{"compound": "CCCCOCCOCCSC#N", "Potency": "inactive"}
{"compound": "CS(=O)(=O)c1ccc([C@@H](C[C@H]2CCC(=O)C2)C(=O)Nc2cnccn2)cc1Cl", "Potency": "inactive"}
{"compound": "CC1=CC=C(C(C)C)CC1", "Potency": "inactive"}
{"compound": "CCCC/C=C\\CCCCCCCCCC=O", "Potency": "inactive"}
{"compound": "CC1=CCC(=O)O1", "Potency": "inactive"}
{"compound": "Nc1nc(N)nc(-c2ccccc2)n1", "Potency": "inactive"}
{"compound": "O=[N+]([O-])c1ccc(NCCO)c(OCCO)c1", "Potency": "inactive"}
{"compound": "CC(C)(c1ccc(Oc2ccc(N)cc2)cc1)c1ccc(Oc2ccc(N)cc2)cc1", "Potency": "inactive"}
{"compound": "CN[C@@H]1[C@@H](O)[C@@H](O[C@@H]2[C@H](O)[C@H](O[C@H]3OC(CN)=CC[C@H]3N)[C@@H](N)C[C@H]2N)OCC1(C)O", "note": "(stereo not given in full)", "Potency": "inactive"}
{"compound": "CCCCN1C=CN(C)C1", "activity change, negative = cytotoxicity": "2.49% [at 18.9 µM]"}
{"compound": "CCCCCCCC/C=C\\CCCCCCCC(=O)NCc1ccc(O)c(OC)c1", "Potency": "inactive"}
{"compound": "CO/N=C(/C(=O)N[C@@H]1C(=O)N2C(C(=O)O)=C(Cn3nnc(C)n3)CS[C@H]12)c1csc(N)n1", "Potency": "inactive"}
{"compound": "CCCCCCCCC(=O)O", "Potency": "inactive"}
{"compound": "O=C(c1ccc(F)cc1)C1CCN(CCn2c(=O)[nH]c3ccccc3c2=O)CC1", "Potency": "inactive"}
{"compound": "NCC1CCC(C(=O)Oc2ccc(CCC(=O)O)cc2)CC1", "note": "(stereo not given)", "Potency": "inactive"}
{"compound": "CC(=O)c1c(C)c([N+](=O)[O-])c(C(C)(C)C)c([N+](=O)[O-])c1C", "Potency": "inactive"}
